Assay outcomes as filed in PubChem.
Shown are actives, neighbours in structure and some others; about 13% of the full set was active somewhere.
Sfp inh: qHTS Assay for Inhibitors of Bacillus subtilis Sfp phosphopantetheinyl transferase (PPTase); 310,000 compounds, 3.5% hits; Potency, µM, for inactives: largest response in the series, negative = inhibition, hits mostly inhibitors; Biochemical Sfp PPTase activity, qHTS;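 also: the enzyme is Sfp with the accession as filed and its product quenches rhodamine fluorescence; potency is read from the fitted curve at half-maximal effect; 0% = enzyme reaction without inhibitor and -100% = no enzyme wells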
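Sfp 15 nM + cpd, 15 min RT; start w/ rhodamine-CoA 5 uM, BHQ-2-YbbR 12.5 uM (final); 50 mM Hepes pH 7.6, 10 mM MgCl2, 0.01% NP-40, 0.01% BSA; read 525/598 nm at 0 and 30 min.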
miR-21 reporter: qHTS Assay for Modulators of miRNAs and/orActivators of miR-21; HeLa miR-21 FLuc reporter, luciferase, 48 h; AID 2288, 2010; 340,000 tested, under 10 active; Potency, µM (top dose mostly 38.3 µM), without a hit: at the top dose activity change, positive = activation, hits mostly activators;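 also: % of control where 0% means no effect; miR-21 action dims this reporter so a rising signal means less miR-21 action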
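Luminescence from a firefly luciferase reporter carrying a miR-21 binding site downstream, stably expressed under a CMV promoter in HeLa cells that make miR-21 endogenously, reports miRNA modulation after 48 h compound exposure up to approximately 40uM final.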
ALDH1A1 inh: qHTS Assay for Inhibitors of Aldehyde Dehydrogenase 1 (ALDH1A1). Aldehyde dehydrogenase 1A1 (Homo sapiens), P00352. Purified ALDH1A1, NADH fluorescence, propionaldehyde substrate. Potency, µM (series often up to 75.3 µM), for the others: top-dose activity, negative = inhibition, hits mostly inhibitors. 220,000 compounds, 7.3% hits. AID 1030, 2008; active = well fitted inhibition curve with a large enough effect, not every such curve was filed as active; inconclusive = small, poorly fitted or top-dose-only effect, or another doubt; inactive = no such curve, though single readings can be large or run the other way;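 also: potency is read from the fitted curve at half-maximal effect; plate controls were no enzyme wells and a reference inhibitor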
JMJD2E inh: qHTS Assay for Inhibitors of Human Jumonji Domain Containing 2E (JMJD2E); Potency, µM (top dose mostly 57.1 µM), without a hit: at the highest dose activity change, negative = inhibition, most hits filed as inhibitors; JMJD2E catalytic domain, FDH-coupled NADH fluorescence (FDH is formaldehyde dehydrogenase); 230,000 compounds, 1.6% hits; active = well fitted inhibition curve with a large enough effect, not every such curve was filed as active; inconclusive = small, poorly fitted or top-dose-only effect, or another doubt; inactive = no such curve, though single readings can be large or run the other way;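 also: potency is read from the fitted curve at half-maximal effect; 0% = wells with enzyme and -100% = buffer wells without enzyme; nearly all actives have a fitted effect of over 50% in size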
Target sequence (B2RXH2 1-337 limits assumed): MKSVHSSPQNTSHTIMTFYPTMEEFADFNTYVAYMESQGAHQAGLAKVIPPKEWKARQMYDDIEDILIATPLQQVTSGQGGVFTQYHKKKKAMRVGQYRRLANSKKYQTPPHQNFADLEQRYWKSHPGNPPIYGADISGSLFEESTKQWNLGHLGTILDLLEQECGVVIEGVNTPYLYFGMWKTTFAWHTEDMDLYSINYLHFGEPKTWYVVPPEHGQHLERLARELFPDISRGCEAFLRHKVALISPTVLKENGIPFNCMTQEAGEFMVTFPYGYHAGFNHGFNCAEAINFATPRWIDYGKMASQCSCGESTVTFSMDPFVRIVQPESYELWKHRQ
Lamin A splicing: qHTS Assay for Modulators of Lamin A Splicing; AID 1487, 2009; 200,000 compounds, 0.01% hits; Potency, µM (titrated, usually from 46.1 µM), inactives show top-dose ratio change, negative = inhibition, usual class: inhibitors; HeLa LMNA splicing GFP/RFP minigene ratio, 48 h; active = well fitted inhibition curve with a large enough effect in the signal ratio, with a control signal flat, not every such curve was filed as active; inconclusive = small, poorly fitted or top-dose-only effect, or effect the other way, or a change in a side signal; the % refers to the signal ratio; also: potency is read from the fitted curve at half-maximal effect; % is scaled to controls: 0 for no effect and ±100 for the full control effect
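Read-out is the ratio of GFP to DsRed2 object intensity, acquired by 488 nm laser-scanning cytometry on HeLa lamin A-EGFP minigene reporter cells. Compound incubation 48 hrs at 37 °C in Opti-MEM with 2% FBS; DMSO 0.5% final.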
G9a block: qHTS Assay for Inhibitors of Histone Lysine Methyltransferase G9a | Histone-lysine N-methyltransferase EHMT2 (Homo sapiens), Q96KQ7 | G9a H3K9 monomethylation, AlphaScreen, 2 h | Potency, µM (series often up to 102 µM), for inactives: at the top dose activity, negative = inhibition, hits mostly inhibitors | 350,000 compounds, 8.8% hits; also: potency is read from the fitted curve at half-maximal effect; % is scaled to controls: 0 for no effect and ±100 for the full control effect; nearly all actives have a fitted effect of over 75% in size
Target sequence (Q96KQ7 913-1193 limits assumed): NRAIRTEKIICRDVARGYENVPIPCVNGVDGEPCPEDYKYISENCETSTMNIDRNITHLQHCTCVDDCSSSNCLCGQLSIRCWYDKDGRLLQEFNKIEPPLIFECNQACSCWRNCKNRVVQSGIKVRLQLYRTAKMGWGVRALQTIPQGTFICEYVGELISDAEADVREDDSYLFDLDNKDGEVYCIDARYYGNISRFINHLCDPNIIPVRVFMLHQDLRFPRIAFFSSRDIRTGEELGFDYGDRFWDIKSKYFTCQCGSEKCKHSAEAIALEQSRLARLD
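Enzyme 20 nM + cpd, 15 min RT; add b-H3K9 pep 500 nM / SAM 20 uM; 2 h RT; anti-H3K9me1 Ab 0.5 ug/mL + SA donor / anti-rabbit acceptor beads 20 ug/mL each, 10 min; AlphaScreen read.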
* = called active by the depositor; [ ] = remark or other dose. Unless noted, calls follow the shape of the dose curve; as a rule, active = well fitted curve in the direction sought with a large enough effect; inconclusive = small, poorly fitted or top-dose-only effect, or another doubt; inactive = no such curve, though single readings can be large; an effect the other way counts as inactive or inconclusive.

For O=C1C=C(NCc2ccccc2)c2ccccc2C1=O the results were Sfp inh 22.4µM*, miR-21 reporter inconclusive, ALDH1A1 inh inconclusive, JMJD2E inh inconclusive, Lamin A splicing inconclusive and G9a block inconclusive.
N#CC(C#N)=NNc1ccc(S(=O)(=O)N2CCCCC2)cc1 was read as Sfp inh 14.8%, miR-21 reporter 1.1%, ALDH1A1 inh inconclusive, JMJD2E inh -2.7%, Lamin A splicing -1.0% and G9a block 10µM*.
Screening Cc1ccc2sc(N(CCCN(C)C)C(=O)c3nc4ccccc4s3)nc2c1C returned Sfp inh -19.8%, miR-21 reporter -14.4%, ALDH1A1 inh 3.0%, JMJD2E inh 1.0%, Lamin A splicing -6.5%[46 µM] and G9a block 44.7µM*.
CC(C)c1ccc(NC2CCCN(C(=O)c3cnsn3)C2)cc1 (configuration not stated) was read as Sfp inh 9.7%, miR-21 reporter 0.6% and G9a block 35.5µM*.
For COCCn1c(SCC(=O)N2CCOCC2)nnc1-c1ccncc1 the results were Sfp inh 12.3%, miR-21 reporter 0.5% and G9a block 41.0%.
Screening COc1cc2cccc(OC)c(=O)c2c(OC)c1OC returned Sfp inh inconclusive, miR-21 reporter 0.0%, ALDH1A1 inh -7.5%, JMJD2E inh -23.9%, Lamin A splicing 18.8%[9.22 µM] and G9a block 50.1µM*.
`COc1cccc(-c2cc(NCc3cccc(C)c3)ncn2)c1` gave Sfp inh -9.7%, ALDH1A1 inh -7.4%, Lamin A splicing -13.8% and G9a block -9.4%[0.501 µM].
For Cc1nnc(NCc2ccccc2)c2c1nnn2Cc1ccccc1Cl the results were miR-21 reporter 5.6% and G9a block -5.5%[59 µM].
Screening c1ccc2c(Nc3nc4c(s3)CCCC4)cccc2c1 returned Sfp inh 50.1µM*, miR-21 reporter -52.8%, ALDH1A1 inh inconclusive, JMJD2E inh inconclusive, Lamin A splicing 3.7% and G9a block 8.3%[0.0925 µM].
CNc1ccc(Oc2nc([N+](=O)[O-])nn2C)cc1 was read as Sfp inh 14.7%, miR-21 reporter 0.3%, ALDH1A1 inh -2.6%, JMJD2E inh -13.9%, Lamin A splicing 10.5%[46 µM] and G9a block 50.1µM*.
Cc1cccc(C)c1NC(=O)C1CCN(S(C)(=O)=O)CC1 was read as Sfp inh -1.5%, miR-21 reporter 4.2% and G9a block -2.8%.
For CCCCC1CCC(C(=O)N(CCCC)c2c(N)n(CCCC)c(=O)[nH]c2=O)CC1 (configuration not stated) the results were Sfp inh 7.0% and miR-21 reporter -3.6%.
For O=S(=O)(Nc1cc(Cl)cc(Cl)c1)N1CCOCC1 the results were Sfp inh 14.0%, miR-21 reporter -5.2% and G9a block 16.5%.
O=C(O)CCN1C(=O)C2C3CC(C2C1=O)C1C(c2ccccc2)c2sc(=O)n(-c4ccccc4)c2SC31 (configuration not stated) was read as Sfp inh inconclusive, miR-21 reporter -7.0%, ALDH1A1 inh inconclusive, JMJD2E inh -5.7% and G9a block 44.7µM*.
COc1ccc(N2CC(C(=O)Nc3nc4ccc(S(C)(=O)=O)cc4s3)CC2=O)cc1 (configuration not stated) was read as Sfp inh inconclusive, miR-21 reporter 6.1% and G9a block 28.2µM*.
Cn1c(=O)c2c(nc(CN3CCC(C(N)=O)CC3)n2Cc2c(Cl)cccc2Cl)n(C)c1=O was read as Sfp inh -9.7%, miR-21 reporter -12.4%, ALDH1A1 inh 14.1µM*, JMJD2E inh -4.5%, Lamin A splicing 4.6% and G9a block -34.2%[12.7 µM].
For Cc1cccc(C)c1NC(=O)COC(=O)c1cc[n+]([O-])cc1 the results were G9a block -3.6%[0.501 µM].
`COc1ccc(-n2c(=O)c3c(c4cc(OC)ccc4n3C)n(CC(=O)N3CCCC3)c2=O)cc1` gave miR-21 reporter 2.3% and G9a block -38.1%[59 µM].
CC(=O)Nc1ccc(NC(=O)C(C)OC(=O)C2CCN(S(=O)(=O)c3cccs3)CC2)cc1 (configuration not stated) was read as Sfp inh 10.6%, miR-21 reporter -0.1%, JMJD2E inh -3.0% and G9a block 5.4%.
For CN(CC#CC1(O)c2ccccc2-c2ccccc21)Cc1ccccc1 the results were Sfp inh 44.7µM*, miR-21 reporter -15.7%, ALDH1A1 inh -3.7%, JMJD2E inh -23.4%, Lamin A splicing -5.2% and G9a block 1.58µM*.
For COc1ccc(NS(=O)(=O)c2ccc3oc(=O)c4[nH]c(=O)c(=O)n(C)c4c3c2)cc1 the results were Sfp inh 23.9%, miR-21 reporter -3.1% and G9a block 11.3%[59 µM].
C=CCOc1ccc(CNc2nn[nH]n2)cc1OC was read as Sfp inh 12.6%, miR-21 reporter -3.0%, ALDH1A1 inh inconclusive, JMJD2E inh -1.7%, Lamin A splicing 12.9% and G9a block -1.7%[59 µM].
Screening CCN(CCNC(=O)Nc1ccc(Cl)cc1)c1ccccc1 returned Sfp inh 12.2%, miR-21 reporter 17.2%, ALDH1A1 inh 6.5%, JMJD2E inh 4.1%, Lamin A splicing 3.3% and G9a block 50.1µM*.
`Cn1c(=O)c2c(nc(CN3CCN(Cc4ccccc4)CC3)n2Cc2ccccc2)n(C)c1=O` gave Sfp inh 12.0%, miR-21 reporter -0.6%, ALDH1A1 inh 5.3%, JMJD2E inh 4.7%, Lamin A splicing -7.9% and G9a block -11.5%.
For O=C(COc1ccc(Br)cc1)OCCN1CCCCC1 the results were Sfp inh -5.4%, miR-21 reporter -7.1% and G9a block -37.1%.
`COc1ccc(OC)c(N(CC(=O)Nc2ccc3c(c2)OCO3)S(=O)(=O)c2ccccc2)c1` gave Sfp inh 6.9%, miR-21 reporter 16.5%, ALDH1A1 inh -6.0%, JMJD2E inh -1.2%, Lamin A splicing -12.9% and G9a block -36.3%[59 µM].
For Cc1ccc(S(=O)(=O)N(CC(=O)NCC2CCCO2)c2cccc([N+](=O)[O-])c2)cc1 (configuration not stated) the results were Sfp inh -12.9%, miR-21 reporter 0.5%, ALDH1A1 inh 14.1µM* and JMJD2E inh 2.9%.
